Compounds without any hit were thinned out: in the full panel of roughly 83,000, 20% have a hit.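 For each line, cells grew in 96-well plates with the test compound present at a single concentration for 48 hours.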 Unmarked numbers belong to inactive results. Activity calls are given as the source filed them. How the source made its calls: active means growth percent below 10; inactive means the rest.
How the values were obtained:
Test in all cases: NCI-60 one-dose screen, 48 h (100 = growth as untreated, 0 = no growth, -100 = all killed)
Details in all cases: 10 µM unless noted
DU-145 prostate = test system: DU-145 prostate
K-562 leukemia = test system: K-562 leukemia
MALME-3M melanoma = test system: MALME-3M melanoma
MDA-MB-231 breast = test system: MDA-MB-231 breast
RXF 393 renal = test system: RXF 393 renal
SF-268 CNS = test system: SF-268 CNS
SF-295 CNS = test system: SF-295 CNS
SF-539 CNS = test system: SF-539 CNS
UACC-257 melanoma = test system: UACC-257 melanoma
M14 melanoma = test system: M14 melanoma

Compound | growth (DU-145 prostate) | growth (K-562 leukemia) | growth (MALME-3M melanoma) | growth (MDA-MB-231 breast) | growth (RXF 393 renal) | growth (SF-268 CNS) | growth (SF-295 CNS) | growth (SF-539 CNS) | growth (UACC-257 melanoma) | growth (M14 melanoma)
O=C(c1cc2cc(OCCCN3CCC3)ccc2[nH]1)N1C[C@@H](CCl)c2c1cc(OCc1ccccc1)c1ccccc21 | -29.5% (active) | 0.535% (active) | -73.9% (active) | -41.4% (active) | -80.8% (active) | 0.226% (active) | -4.45% (active) | -79.8% (active) | -23.1% (active) | -79.3% (active)
COc1ccc2[nH]c(=O)c(CSc3ccccc3Nc3nccc(-c4ccc5c(c4)OCO5)n3)cc2c1 | 78.4% | 52.7% | 99.4% | 93.7% | 79.7% | 73.4% | 104% | 95% | 96.6% | 91.5%
O=C1CCC(N2C(=O)c3cccc(NCCCCCC(=O)N4CCN(c5ccc6nc7c(nc6c5C(F)(F)F)C(=O)c5ncccc5C7=O)CC4)c3C2=O)C(=O)N1 (stereo not given) | -88.3% (active) | -0.95% (active) | -99.3% (active) | -46.2% (active) | -72.1% (active) | -29.5% (active) | -84.1% (active) | -95.4% (active) | -98.3% (active) | -87.2% (active)
COc1cc(/C=C/C(=O)c2cnn(-c3cc(=O)[nH]c4ccc(Br)cc34)c2C)cc(OC)c1OC | -83.4% (active) | -0.439% (active) | -42.4% (active) | -34.3% (active) | -76.2% (active) | -16.4% (active) | -61.8% (active) | -78.8% (active) | -30.3% (active) | -49.8% (active)
O=C(N/N=C/c1occc1Br)c1[nH]c2ccc(Br)cc2c1-c1ccccc1 | -78.4% (active) | 6.6% (active) | -94.9% (active) | -83.1% (active) | -88.2% (active) | -65.9% (active) | -91.2% (active) | -100% (active) | -68.2% (active) | -84.5% (active)
O=S(=O)(c1nc(-c2ccc(Br)cc2)oc1-c1ccc(Cl)cc1)N1CCCC(O)C1 (stereo not given) | 72.6% | 33.8% | 74.8% | 60% | 51.3% | 63% | 58.1% | 84.5% | 80.3% | 69.7%
O=C1c2cccc3c(N4CCN(Cc5ccccc5)CC4)ccc(c23)C(=O)N1c1cccc(-c2nn(-c3ccccc3)cc2-c2nc3ccccc3s2)c1 | 119% | 97.4% | 98.5% | 105% | 99.8% | 108% | 107% | 97% | 124% | 97.8%
CCCCCCCCCCCCCCCCCC(=O)Nc1ccc(OC)cc1 | 112% | 92% | 97.7% | 99.9% | 115% | 108% | 106% | 97.3% | 102% | 105%
COc1ccc(-c2cc(C)nc3[nH]c(=O)sc23)cc1 | 67.3% | 62.5% | 95.2% | 34.6% | 57% | 69.4% | 45.7% | 49.5% | 95.3% | 98.5%
COC(=O)c1cc(C(=O)C(F)(F)F)n2c3ccccc3c3ccccc3c12 | 96% | 82.6% | 104% | 42.4% | 69.2% | 83.4% | 37.2% | 67.5% | 110% | 87.6%
Cc1nn(-c2ccccc2)c2ncn(CC(=O)N/N=C/c3ccccc3O)c(=O)c12 | 51.6% | 26.5% | 55.9% | 35.9% | 42.2% | 38.9% | 24.9% | 46.7% | 54.9% | 45.2%
COc1ccc(-c2cc(C(=O)N=Nc3c(O)[nH]c4ccc(Cl)cc34)c3ccccc3n2)cc1OC | 126% | 109% | 105% | 90.9% | 104% | 118% | 101% | 101% | 115% | 89.2%
COc1cc(NC(=O)CSc2nnc(-c3ccc(-c4nc5ccc(Cl)cc5[nH]4)cc3)o2)cc(OC)c1OC | 96% | 29.5% | 18.1% | 60.2% | 25.8% | 52.9% | 65% | 24.1% | 67.2% | 33.5%
C[C@@H]1[C@H]2C[C@@H](C[C@H]1NCc1nc3ccccc3n1C1CCCCCC1)C2(C)C | 88.3% | 24.1% | 51.4% | 77.8% | 19% | 75.6% | 57.6% | 77.1% | 64.7% | 61%
COc1ccc(N=Nc2c(N)nn3c(-c4ccc(OC)c(OC)c4)ccnc23)cc1 | 79.2% | 80.2% | 78.4% | 81.1% | 65.2% | 87.2% | 65.6% | 20.6% | 99.3% | 62.5%
CNc1nc2ccccc2n2c(-c3ccc(O)c(O)c3)cnc12 | 2.32% (active) | 11.1% | 16% | 20.9% | -4.31% (active) | 5.12% (active) | 11% | -43% (active) | 57.1% | -1% (active)
COc1ccc(C(=O)C[n+]2cccc3c4ccccc4ccc32)cc1 | 56.3% | 16.4% | 34.3% | 40.4% | 55.8% | 38% | 29.8% | 53.1% | 15.4% | 38.5%
O=C(N/N=C/c1ccoc1)c1[nH]c2ccc(Br)cc2c1-c1ccccc1 | -48.3% (active) | 3.56% (active) | -84.7% (active) | -85.6% (active) | -86.3% (active) | -56.8% (active) | -97.9% (active) | -97.6% (active) | -78.1% (active) | -84.6% (active)
O=C(N=Nc1c(O)[nH]c2ccc(Br)cc12)c1ccc2nc(-c3ccc(Cl)cc3)[nH]c2c1 | -4.97% (active) | 10% | -34.7% (active) | -89.5% (active) | -42.3% (active) | -16.2% (active) | -62.8% (active) | -100% (active) | 46% | -3.86% (active)
O=C(N/N=C/c1ccc(Cl)o1)c1[nH]c2ccc(Br)cc2c1-c1ccccc1 | -49.1% (active) | 8.31% (active) | 2.82% (active) | -69.9% (active) | -62.6% (active) | 3.21% (active) | -19.3% (active) | -97.2% (active) | 17% | -3.48% (active)
COc1ccc2[nH]c(O)c(N=Nc3nc(-c4ccc(C#N)cc4)cs3)c2c1 | 52.9% | 67.7% | 15.1% | 59.7% | 38% | 82.6% | 68.8% | 48.9% | 70.6% | 82.3%
O=C1Nc2cc(-c3ccc(NS(=O)(=O)c4ccc(F)c(Cl)c4)cc3)ccc2/C1=C/c1ccc[nH]1 | 20% | 17.3% | 50.3% | -6.71% (active) | 29.5% | 60.1% | 53.6% | -34.8% (active) | 29.7% | 48.4%
CCCCCCCCCc1ccc(C(=O)Nc2cc(C)ccc2C(=O)OC)cc1 | 119% | 98.8% | 99.8% | 103% | 117% | 116% | 103% | 112% | 106% | 105%
Cc1ccc(C(=O)Nc2cc(-n3cnc(F)c3)cc(C(F)(F)F)c2)cc1C#Cc1cnc2cccnn12 | 80.9% | -9.19% (active) | -3.1% (active) | 49.2% | 57.9% | 91.6% | 63.9% | 3.39% (active) | 58% | 17.7%
